The results in this text go back to PubChem BioAssay (NCATS).

Where “and” joins values, the source holds several entries; their conditions need not be identical. Equal values may be shown once. Records with an inconclusive call do not appear. Calls of active or inactive are those of the source. Calls follow the shape of the dose curve; as a rule, active = well fitted inhibition curve with a large enough effect; inconclusive = small, poorly fitted or top-dose-only effect; inactive = no such curve, though single readings can be large or run the other way.
Potency is read from the fitted curve at half-maximal effect.

A short description of this assay: Confirmatory screen NINDS Rhodamine qHTS for Zika virus inhibitors (AID 1347161). Also: nearly all actives have a fitted effect of over 60% in size. Particulars: purified enzyme assay, Rhodamine110 substrate fluorescence, 15 min; series mostly up to 114 µM; activity change, negative = inhibition: at the top concentration. An excerpt: Avindra Nath, Ph.D., National Institute of Neurological Disorders and Stroke (NINDS), Bethesda, MD
Radhakrishnan Padmanabhan, Ph.D., Georgetown University (GU), Washington D.C.
Zika Virus causes congenital defects, including microcephaly and is associated with Guillain-Barre syndrome, eningoencephalitis and myelitis in infected adult. […] Using a target-based approach, we hope to establish a screening paradigm to uncover novel, cell-active NS2B-NS3 protease (Zika Virus) specific inhibitors from NCATS' collection of small molecules using qHTS.
Four assay panel was created to identify potential Zika Virus inhibitors. Namely, (1) GU unlinked NS2B-NS3 AMC tagged protease qHTS, (2) GU unlinked NS2B-NS3 Rhodamine tagged protease qHTS, (3) NINDS linked NS2B-NS3 AMC tagged protease qHTS, (4) NINDS linked NS2B-NS3 Rhodamine tagged protease qHTS. Active compounds were re-acquired and re-screened to confirm inhibition. Inhibitors were further screened against various confirmatory and counterscreens in dose response format.
Early Translation Branch (ETB)
National Center for Advancing Translational Sciences (NCATS), Rockville, MD
National Institute of Health (NIH), Bethesda, Maryland
For the linked assay, Nath lab (NINDS) provided the purified linked NS2B-NS3 protease which is consists of hydrophilic domain of NS2B linked to the NS3 protease domain by a flexible (-[…]-) linker. Control compound aprotinin is obtained from Thermo Scientific (#78432; Waltham, Massachusetts). Rhodamine110 substrate ([N-Cbz]-Nle-Lys-Arg-Arg-Rhod110-Arg-Arg-Lys-Nle-[N-Cbz]) was purchased from either Genscript or Bachem.
1536-well Protease (Rhodamine110 Substrate) Assay:
Briefly, 3 microL of enzyme (25 nM final concentration), in assay buffer (10 mM Tris-HCl pH 8.0 with 0.01% Tween 20) were dispensed into a 1,536-well solid-bottom black plate (Greiner Bio One, Monroe, NC). Twenty-three nL of compounds (final concentration range 7.28 nM to 114 microM) or control Aprotinin (final concentration range 3.47 nM to 114 microM) were transferred via Wako Pin-tool (Wako Automation, Richmond, VA). Samples were incubated (room temperature, protected from light) for 15 minutes followed by a 1 microL Rhodamine110 substrate addition (1.5 microM final concentration). Plates were then immediately read on a ViewLux High-throughput CCD imager (PerkinElmer, Waltham, MA) equipped with FITC fluorescence optics (480(20) nm excitation, 540(25) nm emission), then incubated (room temperature, protected from light) for 15 minutes (~15% conversion). The change in fluorescence intensity over the 15-minute reaction period was normalized against no-inhibitor and no-enzyme controls and the resulting percent inhibition data were fitted to a 4-parameter Hill equation. Aprotinin was used as intraplate control.
(Quantitative high-throughput screening tests each substance at several concentrations.)
On to `CCc1nc(N)nc(N)c1-c1ccc(Cl)cc1`, for which the “activity change, negative = inhibition” value is 17.4% (inactive). Regarding `N[C@@H](Cc1cc(I)c(Oc2cc(I)c(O)c(I)c2)c(I)c1)C(=O)O`, the Potency is 9.67 µM (active) and 12.6 µM (active). With `Oc1ccc(-c2nc(-c3ccc(F)cc3)c(-c3ccncc3)[nH]2)cc1`, the “activity change, negative = inhibition” value is -25.3% (inactive). Regarding `CN(C)c1ccc(O)c2c1C[C@H]1C[C@H]3[C@H](N(C)C)C(=O)C(C(N)=O)=C(O)[C@@]3(O)C(=O)C1=C2O`, the Potency was 44.1 µM (active) and 35 µM (active).

Regarding `Cc1nc(-c2ccc(OCC(C)C)c(C#N)c2)sc1C(=O)O`, the Potency is 31.2 µM (active). `O=c1c(O)c(-c2ccc(O)cc2O)oc2cc(O)cc(O)c12`: the Potency is 12.6 µM (active).

Consider `CC(C)c1ccc2c(c1)c(SC(C)(C)C)c(CC(C)(C)C(=O)O)n2Cc1ccc(Cl)cc1`, for which the Potency is 1.56 µM (active). Regarding `O=c1c(O)c(-c2cc(O)c(O)c(O)c2)oc2cc(O)cc(O)c12`, the Potency was 14.1 µM (active).

For `C=C(c1ccc(C(=O)O)cc1)c1cc2c(cc1C)C(C)(C)CCC2(C)C`, the Potency was 1.96 µM (active) and 2.47 µM (active). For `Cc1c(OCC(F)(F)F)ccnc1CS(=O)c1nc2ccccc2[nH]1` (stereo unspecified), the “activity change, negative = inhibition” value is -48.7% (inactive). On the same count and under the same terms, for `COc1cc2c(cc1OC)C1CC(=O)C(CC(C)C)CN1CC2` (stereo unspecified) the value was -33.3% (inactive).
